FadD28 FP inh: M. tuberculosis FadD28 bisubstrate binding inhibition; FadD28 bisubstrate probe binding, fluorescence polarization; inhibition, % at 12.5 µM; 0.22% of 360,000 active; in the data active = inhibition above about 8.5%, passing the limit was not always enough
GDH-TPI inh: GDH-TPI coupled enzyme inhibition counter-screen; GDH-TPI coupled enzyme counterscreen, NADH absorbance; inhibition, % at 4.8 µM; 1.2% of 360,000 active; in the data active = inhibition above about 30%;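 also: 0% = DMSO wells and 100% = wells lacking the enzyme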
Mtb FBA inh: inhibitors of M. tuberculosis fructose-bisphosphate aldolase | P9WQA3 | purified M. tuberculosis FBA, fluorescence read-out | inhibition, % at 1 µM | 2.3% of 360,000 active; in the data active = inhibition above about 27%;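 also: 0% = vehicle and 100% = reference inhibitor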
UGM FP inh: blocks M. tuberculosis UGM enzyme | purified UGM, fluorescence polarization probe displacement | AID 504406 | P9WIQ1 | 0.06% of 320,000 active | inhibition, % at 10 µM; in the data active = inhibition above about 10%, passing the limit was not always enough
Target sequence (P9WIQ1 whole entry, looked up): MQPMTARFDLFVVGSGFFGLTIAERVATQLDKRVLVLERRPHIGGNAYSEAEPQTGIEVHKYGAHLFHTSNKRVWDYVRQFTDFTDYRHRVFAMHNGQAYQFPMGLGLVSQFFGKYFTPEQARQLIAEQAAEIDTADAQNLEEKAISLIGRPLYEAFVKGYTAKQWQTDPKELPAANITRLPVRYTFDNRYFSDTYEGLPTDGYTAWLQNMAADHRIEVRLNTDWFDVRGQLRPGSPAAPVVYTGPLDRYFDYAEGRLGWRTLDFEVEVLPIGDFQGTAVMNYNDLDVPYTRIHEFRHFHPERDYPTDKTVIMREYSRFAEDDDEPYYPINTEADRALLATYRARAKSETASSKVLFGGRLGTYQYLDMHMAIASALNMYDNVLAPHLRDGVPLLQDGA
Mtb betalactam: beta-lactam sensitization of Mtb H37Rv; AID 434955; M. tuberculosis H37Rv growth with meropenem, percent inhibition; 0.27% of 330,000 active; inhibition, % at 25 µM; call rule not given here;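 also: growth measured after seven days incubation then overnight dye step; 0% = bacteria only wells and 100% = bacteria with antibiotic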
Rv3671c protease: inhibits the M. tuberculosis serine protease Rv3671c; inhibition, % at 5.96 µM; 0.048% of 320,000 active; AID 2606; in the data active = inhibition above about 38%;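 also: extracellular domain of Rv3671c used as enzyme; 0% = enzyme with DMSO and 100% = no enzyme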
* marks the source's active call; other numbers are inactive results. Only some compounds are listed: those with a hit (about 3.7% of all), similar ones and a draw of the others.

CC(C)(C)C1CCC(=NNc2nc3ccccc3[nH]2)CC1 (configuration not stated) was read as FadD28 FP inh -4, GDH-TPI inh 10, Mtb FBA inh 1, UGM FP inh 2, Mtb betalactam -3 and Rv3671c protease 16.
Screening O=C(N/N=C/c1c(O)n(Cc2ccccc2)c(=O)[nH]c1=O)c1ccccc1O returned FadD28 FP inh 4, GDH-TPI inh 35*, Mtb FBA inh 9, UGM FP inh 1, Mtb betalactam 3 and Rv3671c protease -30.
For CCc1ccc2c(c1)c(N=NC1=NC(=O)CS1)c(O)n2CC the results were FadD28 FP inh 0, GDH-TPI inh 31*, Mtb FBA inh -8, UGM FP inh -2, Mtb betalactam 95 and Rv3671c protease -1.
Screening O=C(c1coc(=O)c(Br)c1)N1CCCc2ccccc21 returned FadD28 FP inh 5, GDH-TPI inh 22, Mtb FBA inh 141*, UGM FP inh -1, Mtb betalactam 8 and Rv3671c protease 0.
CCc1nc2ccc(C(=O)NCCNC(C)=O)cn2c1N(CCC(C)C)CCN(C)C was read as FadD28 FP inh -4, GDH-TPI inh 1 and Mtb FBA inh -4.
Screening COc1ccc2nc(/C=N/NC(=O)CCNC(=O)OC(C)(C)C)ccc2c1 returned FadD28 FP inh -2, GDH-TPI inh 52*, Mtb FBA inh 69*, UGM FP inh 3, Mtb betalactam -6 and Rv3671c protease 9.
CC(O)(c1ccccc1)c1nc(-c2ccc(S(C)(=O)=O)cc2)cs1 (configuration not stated) was read as FadD28 FP inh -4, GDH-TPI inh 1 and Mtb FBA inh -1.
COc1cc(/C=C(/C#N)c2ccc(F)cc2)ccc1OCc1ccc(C(=O)O)o1 was read as FadD28 FP inh -4, GDH-TPI inh 45*, Mtb FBA inh 1, UGM FP inh 1, Mtb betalactam 78 and Rv3671c protease -15.
CC1(C(=O)NCc2ccco2)Cc2c(-c3ccccc3)ccnc2O1 (configuration not stated) was read as FadD28 FP inh 0, GDH-TPI inh 6 and Mtb FBA inh 0.
For Cc1cc(C)c2c(N)c(C(=O)NNC(=O)c3ccccc3)sc2n1 the results were FadD28 FP inh -3, GDH-TPI inh 3, Mtb FBA inh 6, UGM FP inh 1, Mtb betalactam -4 and Rv3671c protease 16.
For CCOc1ccc(NS(=O)(=O)c2ccc(N)cc2)cc1 the results were FadD28 FP inh -1, GDH-TPI inh 12, Mtb FBA inh 3, UGM FP inh -2, Mtb betalactam 1 and Rv3671c protease 2.
CCCn1c(-c2cccs2)nc2nc3ccccc3nc21 was read as FadD28 FP inh -7, GDH-TPI inh 31*, Mtb FBA inh active, UGM FP inh -2, Mtb betalactam -18 and Rv3671c protease -2.
CCOC(=O)C1(CCOC)CCCCC1=O (configuration not stated) was read as FadD28 FP inh -1, GDH-TPI inh 10 and Mtb FBA inh -1.
Cc1ccc[n+](CC(=O)Nc2ccc([N+](=O)[O-])cc2)c1 was read as FadD28 FP inh 1, GDH-TPI inh 42*, Mtb FBA inh 2, UGM FP inh -1, Mtb betalactam -6 and Rv3671c protease 9.
Screening CN(C)c1ccc(/C=N\NC(=S)SCN2C(=O)C3CCC(C)(C2=O)C3(C)C)cc1 (configuration not stated) returned FadD28 FP inh -2, GDH-TPI inh 25, Mtb FBA inh 0, UGM FP inh 4, Mtb betalactam -11 and Rv3671c protease 7.
`O=C(CNC(=O)c1ccncc1)N/N=C/c1ccc(O)cc1O` gave FadD28 FP inh -2, GDH-TPI inh 39*, Mtb FBA inh 0, UGM FP inh 1, Mtb betalactam -3 and Rv3671c protease -5.
For CC1(C(=O)NS(=O)(=O)c2cccc(C#N)c2)CCN1C(=O)CC1CCCC1 (configuration not stated) the results were FadD28 FP inh 0, GDH-TPI inh 12 and Mtb FBA inh 2.
For CSCC[C@H](NC(=O)COc1cc2c(c3oc(=O)c(C)c(C)c13)CCC(C)(C)O2)C(=O)O the results were FadD28 FP inh -4, GDH-TPI inh 9, Mtb FBA inh active, UGM FP inh -2, Mtb betalactam 2 and Rv3671c protease 5.
For Cc1cccc(NC(=O)Cn2c(=O)oc3cc(S(=O)(=O)N4CCCC4)ccc32)n1 the results were FadD28 FP inh 14*, GDH-TPI inh 15, Mtb FBA inh 0, UGM FP inh 6, Mtb betalactam -1 and Rv3671c protease -6.
For NC(=O)c1cc(Cc2ccccc2)sc1NC(=O)c1ccco1 the results were FadD28 FP inh -7, GDH-TPI inh 39*, Mtb FBA inh 3, UGM FP inh -5, Mtb betalactam 52 and Rv3671c protease -9.
For Nc1ncc([N+](=O)[O-])cc1Br the results were FadD28 FP inh -2, GDH-TPI inh 52*, Mtb FBA inh 0, UGM FP inh -1, Mtb betalactam -5 and Rv3671c protease 8.
`COc1cc(CN2C[C@@H](CO)O[C@@H](n3cnc4c(N5CCOCC5)ncnc43)C2)cc(OC)c1OC` gave FadD28 FP inh 0, GDH-TPI inh 0 and Mtb FBA inh 0.
`O=C(CN1C(=O)/C(=C/c2ccco2)SC1=S)Nc1ccc(C(=O)O)c(O)c1` gave FadD28 FP inh 23*, GDH-TPI inh 17, Mtb FBA inh -3, UGM FP inh 1, Mtb betalactam 7 and Rv3671c protease -11.
Screening COc1cc(/C=C2\NC(=S)N(C)C2=O)ccc1O returned FadD28 FP inh -3, GDH-TPI inh 12, Mtb FBA inh -17, UGM FP inh -2, Mtb betalactam 1 and Rv3671c protease -23.
CC(=O)Nc1cccc(-c2ccnc3c2CC(C(=O)Nc2ccc4c(c2)OCO4)O3)c1 (configuration not stated) was read as FadD28 FP inh -5, GDH-TPI inh 4 and Mtb FBA inh -4.
`Cc1ccc(/C=N/NC(=O)c2nnn(-c3nonc3N)c2CN(C)C)s1` gave FadD28 FP inh -2, GDH-TPI inh 24, Mtb FBA inh 7, UGM FP inh -1, Mtb betalactam -1 and Rv3671c protease 4.
Screening COc1ccc(CCNC(=O)c2ccc3nc4cc(Cl)ccc4c(=O)n3c2)cc1OC returned FadD28 FP inh 1, GDH-TPI inh 5, Mtb FBA inh 11, UGM FP inh -2, Mtb betalactam 2 and Rv3671c protease 2.
`COc1ccc(OC)c(/C=N/NC(=O)CCCC(=O)Nc2cccc(Br)c2)c1` gave FadD28 FP inh -3, GDH-TPI inh 2, Mtb FBA inh 60*, UGM FP inh 1, Mtb betalactam 18 and Rv3671c protease -2.

Bioassay records (PubChem BioAssay)
